The values below come from paper PMC7819943, “Rice protein-binding microarrays: a tool to detect cis-acting elements near promoter regions in rice”.

Over roughly 39,000 sequences, “fluorescence intensity (a.u.)” has its median near 4,300; the highest 2% begin near 39,000. The full list was thinned out, with the highest values kept by preference.

This experiment deals with T1, OsSMF1 (Oryza sativa, UniProt Q6ZLB0 1-436).
T1 sequence: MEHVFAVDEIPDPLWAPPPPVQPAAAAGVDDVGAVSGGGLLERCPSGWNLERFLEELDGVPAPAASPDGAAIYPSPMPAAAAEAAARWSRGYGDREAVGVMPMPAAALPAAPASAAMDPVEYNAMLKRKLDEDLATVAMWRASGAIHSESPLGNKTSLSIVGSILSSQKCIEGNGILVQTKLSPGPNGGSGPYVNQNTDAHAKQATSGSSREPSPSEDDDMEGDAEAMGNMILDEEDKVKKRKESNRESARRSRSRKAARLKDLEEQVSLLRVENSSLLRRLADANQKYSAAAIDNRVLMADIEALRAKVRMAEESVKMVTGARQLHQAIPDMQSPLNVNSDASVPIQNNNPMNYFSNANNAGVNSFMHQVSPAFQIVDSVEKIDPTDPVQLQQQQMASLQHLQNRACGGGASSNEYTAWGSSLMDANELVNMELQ
As to the kind of experiment: protein-binding microarray (RPBM); PBS, 2% BSA, 51.3 ng/ul salmon testes DNA, 50 uM zinc acetate, 200 nM TF, 25 C, 1 h; high values mean tight binding. As to conditions: protein: recombinant; tags: N-terminal polyhistidine and DsRed monomer fusion (pET32a); chain copies: 2; label: CyDye5-dUTP incorporated in the synthesized complementary strand; 3' TTTTT single-stranded linker to array surface; dsDNA, one strand shown. In outline:
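In PBS with 2% BSA, salmon testes DNA and 50 µM zinc acetate, 200 nM protein was incubated on a custom Agilent array at 25 °C for 1 h and then washed off. The array had been made double-stranded by primer extension with Cy5-dUTP and blocked with 2% BSA. The proteins were transcription factors fused N-terminally to polyhistidine and DsRed, expressed in E. coli BL21-CodonPlus and purified on Ni–NTA. The binding signal is per-feature fluorescence intensity (arbitrary units) from an Axon 4000B scanner.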
“ACTCCCCTCCCCGCCACGTCGCCATTCTTCCCGCTCCTGACGGAGTCACCTAGTGCAG”: the binding signal is 11800 fluorescence intensity (a.u.). In the case of “CCAAATAGACTCTTACTTATAAGGGTTGAGTCTAGAGTGACGGAGTCACCTAGTGCAG” it was 6050 fluorescence intensity (a.u.); in that of “GAAACTCTAAATCTGCCATTACCCCAAGTACATCATTAGTCGGAGTCACCTAGTGCAG”, 3310 fluorescence intensity (a.u.). On to “AGTATCAGATTCCAACTCACATGCCACGTCACATGCATGCCGGAGTCACCTAGTGCAG”, for which the binding signal is 42200 fluorescence intensity (a.u.). In the case of “GGGCTTCGTCCCCATCATCTCCTGCCACCTCAAACACCTGCGGAGTCACCTAGTGCAG” it was 3520 fluorescence intensity (a.u.). In the case of “CGTCAGCCTGCAATCGCTTTCTGGGCCCAATAGTACGGGCCGGAGTCACCTAGTGCAG” it was 8490 fluorescence intensity (a.u.).

For the sequence “GAGATGTCTGAACAAACAGATGGACGTGTAATGTTGTGGACGGAGTCACCTAGTGCAG”, the binding signal was 3400 fluorescence intensity (a.u.). In the case of “TGTGGACAATGCTAGAAAGTCTTACATTGTCAAACGGATGCGGAGTCACCTAGTGCAG” it was 39500 fluorescence intensity (a.u.). “TCCATTGCATATAATTCAATTCATCGAAATCATGACATTTCGGAGTCACCTAGTGCAG”: the binding signal was 46400 fluorescence intensity (a.u.). In the case of “TTATATTTTAATTAAAACTATTATAATACACAATACGTCACGGAGTCACCTAGTGCAG” it was 7060 fluorescence intensity (a.u.). Take “TAGTTGTGACACGTAGAAGTTGAATTTTAACTTTTATGTTCGGAGTCACCTAGTGCAG”: the binding signal was 4370 fluorescence intensity (a.u.). In the case of “ATATATACTCCAAGCTCGGTGAGCCAGCATCACCACCAACCGGAGTCACCTAGTGCAG” it was 3220 fluorescence intensity (a.u.); in that of “CATTATACATGTGTCATGTGTATTCGACTTCTGTGCTGCCCGGAGTCACCTAGTGCAG”, 4750 fluorescence intensity (a.u.). In the case of “TCTGCCGCCGGCCGCGGCGAGGGATGGCATTGGCGTGGCGCGGAGTCACCTAGTGCAG” it was 3550 fluorescence intensity (a.u.). In the case of “TATTGATTGATTGGTTAGTACTACAGTACTGTAGGAGTGGCGGAGTCACCTAGTGCAG” it was 29800 fluorescence intensity (a.u.).

Regarding “AAAGTCATGTCATCACGTATATATCACGTATACATATATACGGAGTCACCTAGTGCAG”, the binding signal was 4080 fluorescence intensity (a.u.). As to “GCGCAAGTTCTCCACAAGCCACCTCGATCGATCTCCATTGCGGAGTCACCTAGTGCAG”, the binding signal was 3420 fluorescence intensity (a.u.). Turning to “GGAAAGAGAAGAGAGGAAAGAGAGATGACGTGGACACCTGCGGAGTCACCTAGTGCAG”, the binding signal was 21100 fluorescence intensity (a.u.). In the case of “ATTTCATAAAACTGCACATTCTGGGGTTCAAGTTGCAGAACGGAGTCACCTAGTGCAG” it was 3170 fluorescence intensity (a.u.); in that of “GATTGCAGCCGCCGCCTGCGTCGGTCCAGTCACCATTGGCCGGAGTCACCTAGTGCAG”, 6870 fluorescence intensity (a.u.).

For “ACTTACACAGTAATTACACCTCACTTACACCCGCTTACACCGGAGTCACCTAGTGCAG”, the binding signal is 5410 fluorescence intensity (a.u.).

In the case of “ACCAACGAACGGACGCTGTCATGTCACCTCTCTTAATCTTCGGAGTCACCTAGTGCAG”, the binding signal is 3740 fluorescence intensity (a.u.). As to “TGACTCAGTATCGATCTGACGTGGCGCTTACGTGGCAATTCGGAGTCACCTAGTGCAG”, the binding signal is 48000 fluorescence intensity (a.u.). In the case of “GCATGTAGCTATGCAGCCATCCACGTCACTCCTTGCGTACCGGAGTCACCTAGTGCAG” it was 31800 fluorescence intensity (a.u.). In the case of “TTACACGTTAAGAAAGTGCTAAGTAAACAAGACTGCCTGACGGAGTCACCTAGTGCAG” it was 17700 fluorescence intensity (a.u.); in that of “ATTGATCACTCGGACGTCACCAAACGATCGATAAACTCGTCGGAGTCACCTAGTGCAG”, 5630 fluorescence intensity (a.u.); in that of “GTAAGTTGAATGATGTCATATATTTAATTTTACGGTAAGTCGGAGTCACCTAGTGCAG”, 6940 fluorescence intensity (a.u.). In the case of “AAATTGAGTTGAAAATTTTCAAATCTCGACTTGAAAGTTTCGGAGTCACCTAGTGCAG” it was 21800 fluorescence intensity (a.u.); in that of “TATGTGTTGACACCAAGGCTGACTCGGTTTTCGTCAAGGTCGGAGTCACCTAGTGCAG”, 6530 fluorescence intensity (a.u.); in that of “CTATCCGTCCAAATTAGGCTATCTCTAAAGATTAACTAACCGGAGTCACCTAGTGCAG”, 41000 fluorescence intensity (a.u.).

For “TGGGCGAGGAAGATATGAGTGTGAAAGGATGGAGGGCCCACGGAGTCACCTAGTGCAG”, the binding signal is 32900 fluorescence intensity (a.u.). In the case of “AAATGGGGCCTAGAGTTCCAACCAATTGCAGCAAGAGCAGCGGAGTCACCTAGTGCAG” it was 3230 fluorescence intensity (a.u.).

On to “CAGGGAGCATTGAGATTCACTTTGTCACGATGGTAATATACGGAGTCACCTAGTGCAG”, for which the binding signal is 22600 fluorescence intensity (a.u.). For the sequence “TTGTAGAAGTTGAATTTGGTTTTACATATTTGTGGAGTGACGGAGTCACCTAGTGCAG”, the binding signal was 61600 fluorescence intensity (a.u.). In the case of “TGCCGCCGCCGTCGTCACCGTCGCCGCCTCCGTGCTCATGCGGAGTCACCTAGTGCAG” it was 6030 fluorescence intensity (a.u.); in that of “GCCGAGAAGGCATCAACGGCACTGGCGAGGCCCTCTCAGCCGGAGTCACCTAGTGCAG”, 39600 fluorescence intensity (a.u.). Take “GTCTGGAGAGCCAGAGGAGAGGAGTAGCGGACGCGGTGCCCGGAGTCACCTAGTGCAG”: the binding signal is 26700 fluorescence intensity (a.u.). In the case of “CTTCATACTGCAGTATCTGAAAAGATGTCATTGTAAAGTTCGGAGTCACCTAGTGCAG” it was 3140 fluorescence intensity (a.u.); in that of “CTGAGCTGCCACCTCCGCCGCCGCCAGCATGATGGCCTTGCGGAGTCACCTAGTGCAG”, 42500 fluorescence intensity (a.u.); in that of “CGTGTGTAACTTTGGAACCTGCCACGGGAGAGCGAATTCCCGGAGTCACCTAGTGCAG”, 25500 fluorescence intensity (a.u.). In the case of “TGTTCCACTGTTGTGTGTGTGGCATTCTTGTACTGCATTTCGGAGTCACCTAGTGCAG” it was 3360 fluorescence intensity (a.u.). In the case of “GAGCAGTAATGCGTGTGCGGCGATTGGCACGTGCATGGTGCGGAGTCACCTAGTGCAG” it was 3780 fluorescence intensity (a.u.); in that of “AATTGGGATCAAAGCCTTCATGTTCATAGCAAATCAAGAGCGGAGTCACCTAGTGCAG”, 45900 fluorescence intensity (a.u.); in that of “GACTACGCGTACGCCACGCCACAACGCTTCTCGCTCTCCCCGGAGTCACCTAGTGCAG”, 4510 fluorescence intensity (a.u.).

For “TATATATTATACCATTAATGACTGATCCTACCCTCTCATACGGAGTCACCTAGTGCAG”, the binding signal was 3290 fluorescence intensity (a.u.). “AAACCATTCGCCCGATTTGATCCACATCACCACTTTGGTTCGGAGTCACCTAGTGCAG”: the binding signal was 10400 fluorescence intensity (a.u.). In the case of “TGGGAGCGCTGGGGCTGGCCATCTCTCCTTGCCTGCTGTGCGGAGTCACCTAGTGCAG” it was 29400 fluorescence intensity (a.u.); in that of “ATGAAATGGACCTCAAGATCGAGTCATGACAAGACAACGGCGGAGTCACCTAGTGCAG”, 4150 fluorescence intensity (a.u.); in that of “CCAAAATGAGTTGAAATGAATTTTGTATGCATTTTATAAACGGAGTCACCTAGTGCAG”, 6000 fluorescence intensity (a.u.). “CATGTCAGACAGTCCACGTCATCACCTTTCTCTCCCCTCTCGGAGTCACCTAGTGCAG”: the binding signal is 38200 fluorescence intensity (a.u.). In the case of “CCACGTGTCAGCATTGCCACATCAGCTTCCTCTCTCTTTTCGGAGTCACCTAGTGCAG” it was 24100 fluorescence intensity (a.u.).

Consider “CTATGGCTCATGAGCCAAAATTCAAAAGGCTAACGTTGGCCGGAGTCACCTAGTGCAG”, for which the binding signal is 43400 fluorescence intensity (a.u.). Consider “AAAATAATTAAAATAGTACGAGTAGATTCACACAAGATCTCGGAGTCACCTAGTGCAG”, for which the binding signal is 39900 fluorescence intensity (a.u.).

Consider “ACATTCTAGCCATTCATTCTTCACACCTCATTTAATCCTACGGAGTCACCTAGTGCAG”, for which the binding signal was 3280 fluorescence intensity (a.u.). In the case of “CCATAATCACACTTCAATAGTAGTACTACCACAATTGCATCGGAGTCACCTAGTGCAG” it was 45100 fluorescence intensity (a.u.); in that of “CGGGCGACGCCGGTGCTGGCGCCAGCGTGGGGCCGCGACGCGGAGTCACCTAGTGCAG”, 4780 fluorescence intensity (a.u.).
